# According to PubChem BioAssay AID1159580 (chemical genetic matrix, 2015):
# Among all 5,500 compounds or so, about 2,000 (36%) were called active. Roughly 18% stayed inconclusive and do not appear here. The list shows a part of the results. Unmarked numbers belong to inactive results. Cut-off read from the data, not from the text of the source: active = normalized growth mostly below about 0.91 (no sharp cut-off); inconclusive = no clear call, values can overlap the other calls; inactive = mostly above about 0.92.
# Assay: chemical genetic growth profiling, strain panel (AID 1159580);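 note: tested at 20 µM; growth read once vehicle control cultures reached saturation at 30 °C; 1 = growth at the plate median or of vehicle wells; lower values mean less growth of the strain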
# Details: growth OD
smiles,measurement,setting,value
C[C@]12CCC3c4ccc(OC(=O)CCC(=O)O)cc4CCC3C1CCC2=O (stereo partly specified),normalized growth,"S. cerevisiae deletion strains, locus YAL013W, strain DEP1, active compounds read low",0.981
same,normalized growth,"S. cerevisiae deletion strains, locus YBR021W, strain FUR4, active compounds read low",0.85
same,normalized growth,"S. cerevisiae deletion strains, locus YBR229C, strain ROT2, active compounds read low",1.01
same,normalized growth,"S. cerevisiae deletion strains, locus YCL029C, strain bik1, active compounds read low",0.97
same,normalized growth,"S. cerevisiae deletion strains, locus YDL035C, strain GPR1, active compounds read low",0.871
same,normalized growth,"S. cerevisiae deletion strains, locus YDL074C, strain BRE1, active compounds read low",0.872
same,normalized growth,"S. cerevisiae deletion strains, locus YDL101C, strain DUN1, active compounds read low",0.999
same,normalized growth,"S. cerevisiae deletion strains, locus YDL134C, strain PPH21, active compounds read low",1
same,normalized growth,"S. cerevisiae deletion strains, locus YDL185W, strain tfp1, active compounds read low",0.951
same,normalized growth,"S. cerevisiae deletion strains, locus YDL192W, strain arf1, active compounds read low",0.916 (active)
same,normalized growth,"S. cerevisiae deletion strains, locus YDR101C, strain arx1, active compounds read low",0.984
same,normalized growth,"S. cerevisiae deletion strains, locus YDR150W, strain NUM1, active compounds read low",0.998
same,normalized growth,"S. cerevisiae deletion strains, locus YDR162C, strain NBP2, active compounds read low",0.785 (active)
same,normalized growth,"S. cerevisiae deletion strains, locus YDR318W, strain mcm21, active compounds read low",0.926
same,normalized growth,"S. cerevisiae deletion strains, locus YDR388W, active compounds read low",0.98
same,normalized growth,"S. cerevisiae deletion strains, locus YDR502C, strain sam2, active compounds read low",0.933
same,normalized growth,"S. cerevisiae deletion strains, locus YEL061C, strain CIN8, active compounds read low",1
same,normalized growth,"S. cerevisiae deletion strains, locus YER110C, active compounds read low",0.965
same,normalized growth,"S. cerevisiae deletion strains, locus YER155C, strain BEM2, active compounds read low",1.01
same,normalized growth,"S. cerevisiae deletion strains, locus YER167W, strain BCK2, active compounds read low",0.944
same,normalized growth,"S. cerevisiae deletion strains, locus YGL078C, strain dbp3, active compounds read low",1
same,normalized growth,"S. cerevisiae deletion strains, locus YGL086W, strain mad1, active compounds read low",0.922 (active)
same,normalized growth,"S. cerevisiae deletion strains, locus YGL248W, strain PDE1, active compounds read low",1.01
same,normalized growth,"S. cerevisiae deletion strains, locus YGR078C, strain PAC10, active compounds read low",0.949
same,normalized growth,"S. cerevisiae deletion strains, locus YGR135W, strain pre9, active compounds read low",0.936
same,normalized growth,"S. cerevisiae deletion strains, locus YGR229C, strain SMI1, active compounds read low",1.03
same,normalized growth,"S. cerevisiae deletion strains, locus YGR252W, strain gcn5, active compounds read low",0.783
same,normalized growth,"S. cerevisiae deletion strains, locus YHR030C, strain SLT2, active compounds read low",1
same,normalized growth,"S. cerevisiae deletion strains, locus YHR079C, strain IRE1 (second series), active compounds read low",0.99
same,normalized growth,"S. cerevisiae deletion strains, locus YHR094C, strain hxt1, active compounds read low",0.993
same,normalized growth,"S. cerevisiae deletion strains, locus YHR129C, strain ARP1, active compounds read low",0.996
same,normalized growth,"S. cerevisiae deletion strains, locus YHR200W, strain rpn10, active compounds read low",0.955
same,normalized growth,"S. cerevisiae deletion strains, locus YIL066C, strain RNR3, active compounds read low",0.879
same,normalized growth,"S. cerevisiae deletion strains, locus YIL073C, strain SPO22, active compounds read low",0.806
same,normalized growth,"S. cerevisiae deletion strains, locus YIL125W, strain kgd1, active compounds read low",0.992
same,normalized growth,"S. cerevisiae deletion strains, locus YIR030C, strain dcg1, active compounds read low",0.996
same,normalized growth,"S. cerevisiae deletion strains, locus YJL095W, strain BCK1, active compounds read low",0.946
same,normalized growth,"S. cerevisiae deletion strains, locus YJL134W, strain LCB3, active compounds read low",1.01
same,normalized growth,"S. cerevisiae deletion strains, locus YJL168C, strain set2, active compounds read low",1
same,normalized growth,"S. cerevisiae deletion strains, locus YJL187C, strain SWE1 (second series), active compounds read low",0.974
same,normalized growth,"S. cerevisiae deletion strains, locus YJR043C, strain POL32, active compounds read low",0.911
same,normalized growth,"S. cerevisiae deletion strains, locus YJR075W, strain HOC1, active compounds read low",0.968
same,normalized growth,"S. cerevisiae deletion strains, locus YKL009W, strain mrt4, active compounds read low",0.884
same,normalized growth,"S. cerevisiae deletion strains, locus YKL068W, active compounds read low",1
same,normalized growth,"S. cerevisiae deletion strains, locus YKL085W, strain MDH1 (second series), active compounds read low",1.01
same,normalized growth,"S. cerevisiae deletion strains, locus YKL085W, strain MDH1, active compounds read low",1.01
same,normalized growth,"S. cerevisiae deletion strains, locus YKL190W, strain CNB1, active compounds read low",0.991
same,normalized growth,"S. cerevisiae deletion strains, locus YKR001C, strain vps1, active compounds read low",0.836 (active)
same,normalized growth,"S. cerevisiae deletion strains, locus YLR039C, strain RIC1, active compounds read low",0.578 (active)
same,normalized growth,"S. cerevisiae deletion strains, locus YLR058C, strain SHM2, active compounds read low",0.985
same,normalized growth,"S. cerevisiae deletion strains, locus YLR102C, strain apc9, active compounds read low",1.01
same,normalized growth,"S. cerevisiae deletion strains, locus YLR262C, strain YPT6, active compounds read low",0.559 (active)
same,normalized growth,"S. cerevisiae deletion strains, locus YLR268W, strain sec22, active compounds read low",0.976
same,normalized growth,"S. cerevisiae deletion strains, locus YLR330W, strain CHS5, active compounds read low",0.986
same,normalized growth,"S. cerevisiae deletion strains, locus YLR342W, strain FKS1 (second series), active compounds read low",0.81
same,normalized growth,"S. cerevisiae deletion strains, locus YLR371W, strain rom2, active compounds read low",0.97
same,normalized growth,"S. cerevisiae deletion strains, locus YLR418C, strain cdc73, active compounds read low",0.914
same,normalized growth,"S. cerevisiae deletion strains, locus YML016C, strain PPZ1, active compounds read low",0.985
same,normalized growth,"S. cerevisiae deletion strains, locus YML032C, strain rad52, active compounds read low",0.903 (active)
same,normalized growth,"S. cerevisiae deletion strains, locus YML124C, strain tub3, active compounds read low",1
same,normalized growth,"S. cerevisiae deletion strains, locus YMR078C, strain ctf18, active compounds read low",0.965
same,normalized growth,"S. cerevisiae deletion strains, locus YMR223W, strain ubp8, active compounds read low",0.914
same,normalized growth,"S. cerevisiae deletion strains, locus YMR263W, strain SAP30, active compounds read low",0.971
same,normalized growth,"S. cerevisiae deletion strains, locus YMR307W, strain GAS1, active compounds read low",0.91
same,normalized growth,"S. cerevisiae deletion strains, locus YNL067W, strain RPL9B, active compounds read low",0.944
same,normalized growth,"S. cerevisiae deletion strains, locus YNL128W, strain TEP1, active compounds read low",0.995
same,normalized growth,"S. cerevisiae deletion strains, locus YNL153C, strain GIM3, active compounds read low",1
same,normalized growth,"S. cerevisiae deletion strains, locus YNL233W, strain BNI4, active compounds read low",0.989
same,normalized growth,"S. cerevisiae deletion strains, locus YNL250W, strain rad50, active compounds read low",0.952
same,normalized growth,"S. cerevisiae deletion strains, locus YNL271C, strain bni1, active compounds read low",0.964
same,normalized growth,"S. cerevisiae deletion strains, locus YNL298W, strain CLA4, active compounds read low",0.886 (active)
same,normalized growth,"S. cerevisiae deletion strains, locus YNL307C, strain MCK1, active compounds read low",0.765 (active)
same,normalized growth,"S. cerevisiae deletion strains, locus YNL322C, strain KRE1, active compounds read low",0.992
same,normalized growth,"S. cerevisiae deletion strains, locus YNR052C, strain pop2, active compounds read low",0.873 (active)
same,normalized growth,"S. cerevisiae deletion strains, locus YOL006C, strain TOP1, active compounds read low",0.787
same,normalized growth,"S. cerevisiae deletion strains, locus YOL012C, strain htz1",1.6
same,normalized growth,"S. cerevisiae deletion strains, locus YOL147C, strain pex11, active compounds read low",0.978
same,normalized growth,"S. cerevisiae deletion strains, locus YOR061W, strain CKA2, active compounds read low",0.993
same,normalized growth,"S. cerevisiae deletion strains, locus YOR069W, strain VPS5, active compounds read low",1
same,normalized growth,"S. cerevisiae deletion strains, locus YOR136W, strain idh2, active compounds read low",0.995
same,normalized growth,"S. cerevisiae deletion strains, locus YOR144C, strain elg1, active compounds read low",0.986
same,normalized growth,"S. cerevisiae deletion strains, locus YOR184W, strain ser1, active compounds read low",0.675 (active)
same,normalized growth,"S. cerevisiae deletion strains, locus YOR316C, strain cot1, active compounds read low",0.997
same,normalized growth,"S. cerevisiae deletion strains, locus YPL055C, strain LGE1, active compounds read low",0.874
same,normalized growth,"S. cerevisiae deletion strains, locus YPL241C, strain CIN2, active compounds read low",1
same,normalized growth,"S. cerevisiae deletion strains, locus YPR119W, strain clb2, active compounds read low",1.01
same,normalized growth,"S. cerevisiae deletion strains, locus YPR141C, strain kar3, active compounds read low",0.997
same,normalized growth,"S. cerevisiae deletion strains, locus YPR163C, strain tif3, active compounds read low",0.961
same,normalized growth,"S. cerevisiae deletion strains, locus YPR167C, strain met16, active compounds read low",0.998
same,normalized growth,"S. cerevisiae deletion strains, strain wtn01, active compounds read low",0.929
same,normalized growth,"S. cerevisiae strains, strain wild type, active compounds read low",0.95
